Hit rate of the full screen: of about 48,000 compounds, about 13,000 (27%) showed an effect of 50% or more. The list shows a part of the results.
The compounds below were run on Wolbachia pipientis (assay: Anti-Wolbachia Cell-Based Screen). Settings: 5 µM.
Format: functional
Set-up: scale not given: in the data most compounds retested in dose-response had high values

SMILES | Percent Effect
Cc1ncsc1CNC(=O)N1CCN(Cc2ccccc2)CC1C (configuration not stated) | -7.787%
CSc1ncc(C(=O)N2C[C@H]3CC[C@@H]2CN(Cc2ccccc2)C3)cn1 | -11.56%
Cc1noc(C(C)C)c1C(=O)NCCCN1CCNCC1.Cl | 114.5%
Cc1nc(CSCCC(=O)NCc2ccncc2)cs1 | 95.93%
COc1ncc(CN2CCCC(c3[nH]ncc3S(C)(=O)=O)C2)cn1 (configuration not stated) | 102.2%
O=C(CCc1ccccn1)N1CCSC2(CCCCC2)C1 | -3.003%
COC(=O)CCNC(=O)c1nnn(-c2ccc(F)cc2)c1C1CC1 | 1.406%
CCN(CC(=O)NC)C(=O)c1sc(Cc2ccccc2)nc1C | -6.036%
CCOCc1ccccc1NC(=O)NCC(C)(O)c1ccsc1 (configuration not stated) | -1.013%
Cn1cccc(NC(=O)COc2ccc(Br)cc2)c1=O | -13.39%
CN(C)CCN(C)C1CCCN(C(=O)c2ccc(Cn3ccnc3)o2)C1 (configuration not stated) | -5.736%
CC(C)(C)c1ccc2c(c1)CCN2C(=O)c1nc(=O)[nH][nH]1 | 2.994%
OCCCNC1CCc2cc3c(cc21)OCCO3 (configuration not stated) | 0.5317%
c1ccc(N2CCCC(c3nc(-c4cccnn4)no3)C2)nc1 (configuration not stated) | -11.75%
FC(F)(F)Oc1cccc(CNC[C@H]2Cn3ccnc3CO2)c1 | -15.74%
Cn1cc(N2CC3(CCN(S(=O)(=O)C4CC4)C3)CC2=O)cn1 (configuration not stated) | -15.9%
COC(=O)C(NC(=O)c1ccc(NC2CC2)nc1)c1ccccc1 (configuration not stated) | -0.3075%
Cn1cc(CN2CC[C@H]3C[C@H](c4nc(C5CC5)cs4)O[C@@H]3C2)cn1 | 15.37%
CC(C)Cc1cc(C(=O)N2CCC(Oc3cccnc3)CC2)n(C)n1 | -0.7222%
COc1cccc(OCCNS(C)(=O)=O)c1 | 78.58%
O=S(=O)(C1CC1)N1CCCn2nnc(Cn3cccc3)c2C1 | 109%
CC(C)COC(=O)N1[C@@H](c2ccco2)[C@@H](CO)C[C@]12CCCCNC2=O | 102%
COc1ccc(CNCCc2cc(F)cc3c2OCOC3)cc1O | 19%
CCN(Cc1noc(CC(C)C)n1)Cc1ccccc1OCC(=O)O | 3.118%
CCc1c(C)nc2cc(C3CCN(Cc4ccncc4C)C3)nn2c1O (configuration not stated) | 81.51%

SMILES | Percent Effect
CC1(C)CC(N2Cc3nc(N)ncc3C2=O)CC(C)(C)N1 | -10.52%
Cc1cccc2c1OCCCC2NCc1nnc2n1CCCCC2 (configuration not stated) | -7.858%
Cc1ccc(C(=O)Nc2ccn(CCC(N)=O)n2)cc1 | 10.52%
O=C(NCC1CC1)[C@@H]1CCO[C@@H]2CCN(c3ncccn3)C[C@@H]21.O=C(O)C(F)(F)F | -3.49%
Cn1cccc1C(=O)N1CC[C@H]2[C@@H]1CCC(=O)N2CC1CC1 | -7.905%
CC(C)(C)NC(=O)Cn1nc(C2CC2)cc(C(F)(F)F)c1=O | -6.94%
CC1=Nc2c(c(=O)[nH]n2C2CCOCC2)C(c2cccc(Br)c2)S1 (configuration not stated) | 2.755%
Cc1nc(-c2cnn(C)c2)sc1C(=O)NCc1ccc(C)n1C | -0.2397%
COc1ccc(S(=O)(=O)NCc2cccnc2N(C)C)cc1F | -8.756%
COCc1cccc(NC(=O)NCc2ncc(C)c(OC)c2C)c1 | -10.08%
O=C(CCNCc1cccc(O)c1)N1CCc2sccc2C1 | 2.464%
O=C1N(c2ccccc2)Cc2nc(=O)[nH]n21 | 8.633%
Cn1cccc1C(=O)N1CCN(Cc2cccnc2)c2ncccc2C1.O=C(O)C(F)(F)F.O=C(O)C(F)(F)F | 51.12%
Cn1nc2c(cc1=O)CN(Cc1nnc(C3CC3)o1)CC2 | 7.472%
Cc1cc(N2CCN(C(=O)c3cn(C)c4ccccc34)CC2)nc(C)n1 | 1.104%
CN(Cc1cnccn1)c1cncc(Br)c1 | 109.1%
c1cc2c(cc1CSCc1noc(C3CC3)n1)OCCO2 | 98.07%
O=C(NCC1CC[C@@H]2[C@@H]1OCCN2Cc1cccs1)c1ccco1.O=C(O)C(F)(F)F (some centres not stated) | 0.6461%
O=C(Cn1cnc2cc3c(cc21)OCCCO3)NC1CCCCC1 | 96.56%
COC(=O)C(O)C1CCN(CCc2ccc(C)cc2)CC1 (configuration not stated) | -9.232%
COCCN1CCC2(COCCN(C(=O)Cc3cccs3)C2)C1.O=C(O)C(F)(F)F (configuration not stated) | 3.842%
Cc1nn(C)c(N(C)C)c1CNCc1ccc(Cn2cccn2)cc1 | 10.8%
O=S1(=O)COCCN1Cc1cccc(Cl)c1 | -18.09%
CS(=O)(=O)NC1CCN(C(=O)NCCc2ccccc2F)CC1 | 4.744%
OCC1(O)CCN(Cc2noc(-c3ccccc3)n2)CC1 | 112.4%

SMILES | Percent Effect
O=C(Cc1ccc2c(c1)OCCO2)N1CCCC(n2cncn2)C1 (configuration not stated) | 8.803%
Cc1cc(C)nc(C2(C)CCCN2CCO)n1 (configuration not stated) | 123.6%
O=C(CCc1cccs1)NCC1CCCN1c1cccnn1 (configuration not stated) | -0.2437%
Cc1noc(CN2CCN(CCS(C)(=O)=O)CC2)n1 | -3.839%
O=C(NCc1ccco1)N1CCCCC1c1nc(-c2ccncc2)no1 (configuration not stated) | 87.86%
CN(C)C(=O)CN1C[C@@H]2CC[C@H](C1)N(Cc1cccc(Cl)c1Cl)C2 | -2.337%
Cc1noc(C)c1CC(=O)N1CCCC(n2ccnc2C)C1 (configuration not stated) | 104.6%
CCN(CC(=O)NCc1nc(C2CC2)no1)Cc1ccc(Cl)cc1 | 3.966%
NC(=O)CN(C(=O)c1cccc(C(F)(F)F)c1)C1CCCC1 | -15.86%
Cc1nc2oc(C(=O)N3CCCC3)c(N)c2c2c1CCCC2 | 89.55%
O=C(NCc1cccnc1)C1=NOC2(CCN(C3CCOCC3)C2)C1 (configuration not stated) | -2.233%
CC(c1cccnc1)N1CCN(CCCC#N)CC1 (configuration not stated) | -7.077%
CC(c1nc(C2CC2)no1)N1CCN(Cc2nnc(C3CC3)o2)CC1 (configuration not stated) | 142.3%
CCn1nc(C(C)C)cc1C(=O)NCc1nc2ccc(OC)cc2[nH]1 | 5.154%
CCn1cnnc1C1CCN(C(=O)Cc2ccc(OC)c(F)c2)CC1 | -0.6685%
CC(C)(C)OC(=O)CNC(=O)CCc1nnc(-c2ccsc2)o1 | -11.15%
COc1cc(C(C)=O)ccc1OCC(=O)N(Cc1ccsc1)C1CC1 | -7.993%
CN(Cc1ccc(-n2cccn2)cc1)Cc1ncc[nH]1 | -13.82%
COC(=O)[C@@H]1Cc2c[nH]c3cccc(c23)[C@H](CC(C)C)N1 | -15.46%
O=S(=O)(NCC(O)c1cccs1)c1ccccc1Cl (configuration not stated) | 2.157%
Cl.OC1(Cn2ccc3ncccc32)CCN(Cc2ccccn2)CC1 | -13.22%
Cn1/c(=N/C(=O)CSCC(=O)Nc2nccs2)sc2ccccc21 | -2.902%
COc1ccc2c(c1)nc1n2[C@@H](CNCc2ccccc2)COC1 | -7.543%
Cc1ncc(CN(C)CC(O)c2ccc(OC(F)(F)F)cc2)s1 (configuration not stated) | -20.59%
Cc1noc(C)c1CN1CC[C@H]2[C@@H]1CCC(=O)N2CC1CCOCC1.O=C(O)C(F)(F)F | 107.1%

SMILES | Percent Effect
Cc1cc(NCC2CC(=O)Nc3ccccc32)nc(C)n1 (configuration not stated) | 2.28%
CN1CCO[C@@H]2CN(S(=O)(=O)c3ccc(F)cc3)CC[C@@H]2C1.O=C(O)C(F)(F)F | -6.683%
O=C(NC[C@H]1OC[C@@H](NC2CCC(F)(F)CC2)[C@@H]1O)C1CC1 | -11.71%
Cc1cc(C)c(C(=O)NC(CN2CCCC2)c2ccccc2)c(=O)[nH]1 (configuration not stated) | 1.71%
Cc1nc(-c2ccc(C(=O)O)cc2)cc(C2CCN(C(C)C)C2)n1 (configuration not stated) | -2.545%
O=C(Cc1cccc(F)c1)NCCNS(=O)(=O)C1CCCC1 | 103.6%
Cc1ccc(C(=O)NC2CCCCNC2=O)c(=O)[nH]1 (configuration not stated) | -8.505%
COc1coc(CN2CCCC(CCc3ccccc3F)C2)cc1=O (configuration not stated) | 19.37%
COc1cccc([S+]([O-])CC(=O)NCc2cc(F)cc(F)c2)c1 (configuration not stated) | -14.98%
O=S(=O)(c1c(Cl)nc2sccn12)N1CCC2(CCNCC2)C1 | -2.285%
CCN(CC)CCCN1CCN(c2nc(C)cnc2C)CC1 | 20.67%
Cc1nn(C)c(C)c1-c1ccnc(N2CCCN(CC(C)C)CC2)n1 | 93.07%
CCN(C(=O)c1nc2c(s1)CCCN2c1ccc(C)nn1)C(C)C | 87.32%
CCn1nc(CC(C)C)cc1C(=O)N1CCCC(C#N)C1 (configuration not stated) | -3.007%
O=C(c1nc(=O)[nH][nH]1)N1CCCCCC1 | -25.91%
CCC1CN(Cc2nnc(C3CC3)o2)CCN1CCOC (configuration not stated) | -15.54%
COCCc1noc(CN(C)c2cc(C)ncn2)n1 | -9.011%
CCn1nc(C)c(CCNC(=O)c2cccc(-n3cccn3)c2)c1C | -5.095%
Cn1ncc2c1C(COCC1CC1)CN(Cc1ccsc1)C2 (configuration not stated) | 99.94%
CC(C)c1nc(C(=O)N2CCOCC2CC(=O)c2ccco2)cs1 (configuration not stated) | 84.12%
CC(=O)c1cccc(OCCCC(=O)N(C)CCc2ccncc2)c1 | 5.185%
CC(C)C(Sc1ccccc1)C(=O)N(C)Cc1nnc2n1CCC2 (configuration not stated) | 14.25%
